Data from PubChem BioAssay.
Records with an inconclusive call do not appear. Activity calls are given as the source filed them. Unless noted, no rule for the calls is given here.

Tests used:
[1] = biological target: ATP-dependent translocase ABCB1 (Homo sapiens) (UniProt P08183); experiment: P-glycoprotein substrate transport blockade – cell-based (AID 377; in the data active = fluorescence slope change above about 50%); conditions: MDR1-expressing cells, fluorescent substrate accumulation slope; stronger effect = higher value; concentration not given here
Chain of ATP-dependent translocase ABCB1 (Homo sapiens) (P08183 whole entry, looked up): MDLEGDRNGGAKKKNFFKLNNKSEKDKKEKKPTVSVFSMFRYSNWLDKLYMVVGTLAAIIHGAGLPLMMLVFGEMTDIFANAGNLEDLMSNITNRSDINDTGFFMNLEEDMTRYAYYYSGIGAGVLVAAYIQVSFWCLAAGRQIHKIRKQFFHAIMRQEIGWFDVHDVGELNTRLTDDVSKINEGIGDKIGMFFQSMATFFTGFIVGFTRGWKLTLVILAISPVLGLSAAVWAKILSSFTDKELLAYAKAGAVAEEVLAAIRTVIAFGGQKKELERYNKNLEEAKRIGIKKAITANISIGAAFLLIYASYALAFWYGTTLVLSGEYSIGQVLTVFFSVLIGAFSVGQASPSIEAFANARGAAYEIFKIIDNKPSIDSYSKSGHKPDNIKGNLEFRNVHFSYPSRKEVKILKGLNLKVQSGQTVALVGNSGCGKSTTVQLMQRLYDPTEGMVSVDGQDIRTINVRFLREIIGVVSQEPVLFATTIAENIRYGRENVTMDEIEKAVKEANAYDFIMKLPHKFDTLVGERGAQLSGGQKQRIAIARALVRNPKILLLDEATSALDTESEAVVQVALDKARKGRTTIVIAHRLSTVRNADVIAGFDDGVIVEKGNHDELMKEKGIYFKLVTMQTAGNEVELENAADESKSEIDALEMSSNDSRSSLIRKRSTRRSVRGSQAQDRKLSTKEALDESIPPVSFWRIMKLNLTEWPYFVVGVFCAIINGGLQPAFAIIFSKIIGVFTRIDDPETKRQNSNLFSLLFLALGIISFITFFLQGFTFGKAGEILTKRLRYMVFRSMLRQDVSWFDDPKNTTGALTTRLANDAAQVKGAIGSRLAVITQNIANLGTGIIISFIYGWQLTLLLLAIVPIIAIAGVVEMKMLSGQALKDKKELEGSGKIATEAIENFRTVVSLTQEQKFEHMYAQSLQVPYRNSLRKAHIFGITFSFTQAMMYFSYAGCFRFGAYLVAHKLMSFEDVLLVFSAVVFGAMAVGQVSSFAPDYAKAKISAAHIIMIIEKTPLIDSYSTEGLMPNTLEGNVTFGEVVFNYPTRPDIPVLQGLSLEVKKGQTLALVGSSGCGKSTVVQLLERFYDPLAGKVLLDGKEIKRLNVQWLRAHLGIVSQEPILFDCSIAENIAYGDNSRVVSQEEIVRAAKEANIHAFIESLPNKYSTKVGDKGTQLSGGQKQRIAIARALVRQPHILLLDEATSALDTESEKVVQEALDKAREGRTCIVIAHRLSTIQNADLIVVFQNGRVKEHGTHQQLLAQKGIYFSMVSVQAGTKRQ

[2] = compounds altering viability of human ES cells (AID 493140); conditions: human embryonic stem cell survival screen; stronger effect = higher value;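 also: cells exposed to compounds for four days before counting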
[3] = P. berghei load reduction in hepatocytes – cell-based, HepG2, luciferase luminescence, HepG2 viability, primary screen (AID 624349; in the data active = parasite load remaining mostly below about 12%, no sharp cut-off; inactive = mostly above about 10%;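 also: 100% = mean of DMSO negative control wells on the same plate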); conditions: P. berghei liver stage in HepG2, luciferase luminescence, concentration not given here; parasite load remaining: stronger effect = lower value; viability: measured here: HepG2 viability without parasites

Compound	fluorescence slope change [1]	survival [2]	parasite load remaining [3]	viability [3]
CC1Nc2ccccc2C1NC(=O)c1ccc(Cl)c(S(N)(=O)=O)c1 (centres undefined)	26.2% (inactive)	–	–	–
O=C(O)c1cc2ccccc2c(Cc2cc3ccccc3c(C(=O)O)c2O)c1O (tested in a mixture with another compound)	14.8% (inactive)	7.75 (inactive)	58.5% (inactive)	76.8%
Nc1cccc2c1C(=O)c1cccc(N)c1C2=O	105% (active)	–	–	–
CCCCC/C=C\C/C=C\C[C@H](O)/C=C/C=C\CCCC(=O)O	–	91.5 (inactive)	–	–
CC1OC(O[C@H]2/C=C/C=C/C=C/C=C/C=C/C=C/C=C/[C@H](C)[C@@H](O)[C@@H](C)[C@H](C)OC(=O)C[C@H](O)C[C@H](O)CC[C@@H](O)[C@H](O)C[C@H](O)C[C@]3(O)C[C@H](O)[C@@H](C(=O)O)[C@H](C2)O3)C(O)C(N)C1O (some centres undefined)	94.6% (active)	10.9 (inactive)	50.3% (inactive)	92.5%
O=C(O)CCCC[C@@H]1SCC2NC(=O)NC21 (some centres undefined)	79.8% (active)	–	–	–
CC[C@H]1OC(=O)[C@H](C)[C@@H](OC2CC(C)(OC)C(O)C(C)O2)[C@H](C)[C@@H](OC2OC(C)CC(N(C)C)C2O)[C@](C)(O)C[C@@H](C)/C(=N\OCOCCOC)[C@H](C)[C@@H](O)[C@]1(C)O (some centres undefined)	66.5% (active)	6.25 (inactive)	–	–
CC[N+]1(C)C2CCC1CC(OC(=O)[C@H]1CCC(C(=O)OC3CC4CCC(C3)[N+]4(C)CC)(c3ccccc3)c3ccccc31)C2 (some centres undefined)	92.7% (active)	4.5 (inactive)	–	–
CN(N=O)C(=O)N[C@@H]1C(O)OC(CO)[C@@H](O)[C@H]1O (some centres undefined)	25.6% (inactive)	–	–	–
CC(C)N1CCN(c2ccc(OC[C@@H]3CO[C@@](Cn4cncn4)(c4ccc(Cl)cc4Cl)O3)cc2)CC1	82.8% (active)	7.75 (inactive)	57.7% (inactive)	72.8%
CC1CCC2(OC1)O[C@H]1C[C@H]3[C@@H]4CC[C@H]5C[C@@H](O)CC[C@]5(C)[C@H]4CC(=O)[C@]3(C)[C@H]1[C@@H]2C (some centres undefined)	74.2% (active)	3.25 (inactive)	–	–
Nc1ccc(S(=O)(=O)Nc2ccc3nccnc3c2)cc1	6.1% (inactive)	–	–	–
C[C@@H]1C(=O)O[C@H]2CC34[C@H]5C[C@@H](C(C)(C)C)C36[C@@H](OC(=O)[C@@H]6O)OC4(C(=O)O5)[C@]21O (some centres undefined)	57.6% (active)	10.1 (inactive)	79.2% (inactive)	79.7%
CC(=O)S[C@@H]1CC2=CC(=O)CC[C@]2(C)[C@H]2CC[C@@]3(C)[C@@H](CC[C@]34CCC(=O)O4)[C@H]12	162% (active)	–	–	–
CC[C@H](C)[C@H]1O[C@]2(CC[C@@H]1C)C[C@@H]1C[C@@H](C/C=C(\C)C(O[C@H]3C[C@H](OC)[C@@H](O[C@H]4C[C@H](OC)[C@@H](O)[C@H](C)O4)[C@H](C)O3)[C@@H](C)/C=C/C=C3\CO[C@@H]4[C@H](O)C(C)=C[C@@H](C(=O)O1)[C@]34O)O2 (some centres undefined)	136% (active)	17.6 (inactive)	93.7% (inactive)	89.6%
CCC(=O)OC1C(C)OC(OC2C(C)OC(O[C@H]3[C@@H](CC=O)C[C@@H](C)[C@@H](O)/C=C/C=C/C[C@@H](C)OC(=O)C[C@@H](OC(=O)CC)[C@@H]3OC)C(O)C2N(C)C)CC1(C)O (some centres undefined)	72% (active)	16.6 (inactive)	77.4% (inactive)	89%

Compound	fluorescence slope change [1]	survival [2]	parasite load remaining [3]	viability [3]
NCC1OC(OC2C(N)CC(N)C(O)C2O[C@@H]2O[C@H](CO)[C@H](O)C2O)C(N)C(O)C1O (some centres undefined)	50.5% (active)	0.167 (inactive)	–	–
Cc1c(C)c2c(c(C)c1O)CC[C@](C)(CCC[C@@H](C)CCC[C@@H](C)CCCC(C)C)O2	–	5.83 (inactive)	52.8% (inactive)	78.5%
CS(=O)(=O)c1ccc(-c2nc(-c3ccc(F)cc3)c(-c3ccncc3)[nH]2)cc1	–	113 (inactive)	28.7% (inactive)	88.5%
CC(C)CC(=O)NC(C(=O)N[C@H](C(=O)NC(CC(C)C)[C@@H](O)CC(=O)N[C@@H](C)C(=O)NC(CC(C)C)[C@@H](O)CC(=O)O)C(C)C)C(C)C (some centres undefined)	–	5.42 (inactive)	67.7% (inactive)	80.5%
O=c1[nH]c(=O)n([C@H]2CC(O)[C@@H](CO)O2)cc1I (some centres undefined)	–	6.25 (inactive)	130% (inactive)	96.5%
CC[C@@H]1OC(=O)[C@H](C)[C@H](O[C@H]2C[C@@](C)(OC)[C@@H](O)[C@H](C)O2)[C@@H](C)[C@@H](O[C@@H]2O[C@H](C)C[C@H](N(C)C)[C@H]2O)C(C)(O)C[C@@H](C)[C@@H]2NC(COCCOC)OC([C@H]2C)[C@]1(C)O (some centres undefined)	–	4.33 (inactive)	84.5% (inactive)	77.5%
CC(C)(CS)C(=O)N1CCC[C@@H]1C(=O)O	–	8.75 (inactive)	94.4% (inactive)	94.8%
CN1CCC23c4ccccc4NC1C21CCN(C)C3Nc2ccccc21	–	4.92 (inactive)	79.4% (inactive)	76.7%
CC(=O)NC(CC(=O)O)C(=O)O (centres undefined)	–	11.8 (inactive)	89% (inactive)	77%
CN=C(NC#N)NCCSCC1N=CN=C1C (centres undefined)	–	16.7 (inactive)	100% (inactive)	88.8%
COC1CC(O[C@@H]2[C@H](C)[C@H](OC3OC(C)CC(N(C)C)C3OC(C)=O)[C@H](C)CC3(CO3)C(=O)[C@@H](C)C(OC(C)=O)[C@H](C)[C@H](C)OC(=O)[C@@H]2C)OC(C)C1OC(C)=O (some centres undefined)	–	27.8 (inactive)	86.6% (inactive)	90.9%
C=C1CC[C@@H](O)C/C1=C/C=C1\CCC[C@]2(C)[C@@H]([C@H](C)CCCC(C)C)CC[C@@H]12	–	15.8 (inactive)	79.3% (inactive)	76%
CC(C)(CO)[C@H](O)C(=O)NCCC(=O)O	–	19.5 (inactive)	85.1% (inactive)	77.3%
CN(C)CC/C=C1/c2ccccc2CSc2ccccc21	–	3.75 (inactive)	68.1% (inactive)	76.6%
C1CCN2C[C@H]3C[C@@H](CN4CCCC[C@@H]34)[C@H]2C1	–	10 (inactive)	73.9% (inactive)	72.2%
CC[C@H]1OC(=O)[C@H](C)[C@@H](O[C@H]2C[C@@](C)(OC)[C@@H](O)[C@H](C)O2)[C@H](C)[C@@H](O[C@H]2O[C@H](C)C[C@H](N(C)C)[C@H]2O)[C@](C)(O)C[C@@H](C)C(=O)[C@H](C)[C@@H](O)[C@]1(C)O	–	35.4 (inactive)	97.5% (inactive)	81.9%
